Bioassay records (PubChem BioAssay)
BoNT-F LC inh: BoNT F light chain protease inhibition; inhibition, % at 10 µM; Multiplex microsphere protease cleavage assay, flow cytometry; AID 588497; hit rate 0.22% among 360,000; in the data active = inhibition above about 35%, passing the limit was not always enough; inconclusive = no clear call, values can overlap the other calls; note: plate controls were buffer without enzyme for full effect and enzyme alone for no effect
Autofluor counter: counter-screen for toxin protease inhibitors: compound fluorescence. hit rate 3.1% among 360,000. AID 624483. fluorescence intensity (concentration not given with the values). compound autofluorescence counterscreen, microsphere flow cytometry; hits give high values; in the data active = fluorescence intensity above about 16000; inconclusive = no clear call, values can overlap the other calls
BoNT-A LC inh2: inhibitors of Botulinum neurotoxin A light chain protease; multiplex microsphere protease substrate cleavage, flow cytometry; inhibition, % at 10 µM; hit rate 0.17% among 360,000; AID 588499; note: plate controls were buffer without enzyme for full effect and enzyme alone for no effect
Anthrax LF inh2: blocks Bacillus anthracis lethal factor protease | P15917 | multiplex microsphere protease cleavage assay, LF | inhibition, % at 10 µM | hit rate 0.12% among 360,000 | AID 588501; note: plate controls were buffer without enzyme for full effect and enzyme alone for no effect
Active calls of the source: *; ? = inconclusive. Compounds with a hit are over-represented: about 3.5% of the library has one in this group of screens. Cut-off read from the data, not from the text of the source, unless noted: active = inhibition above about 30%; inconclusive = no clear call, values can overlap the other calls; inactive = below that.

SMILES	BoNT-F LC inh	Autofluor counter	BoNT-A LC inh2	Anthrax LF inh2
CCc1nc2ccc(C(=O)NCCCn3ccnc3)cn2c1N(C)Cc1ccc(Cl)cc1	-2.8	4062	-0.3	-9.7
COc1cc(CC(=O)Nc2ccc(S(=O)(=O)N(C)C)cc2)cc(OC)c1OC	2.9	23513*	-0.3	0.2
Cc1nn(-c2cc(N3CCCCCC3)ccc2[N+](=O)[O-])c(=O)c2ccccc12	-1.6	23118*	?	1.2
CCN(CCNC(=O)C1CCCN(Cc2nc(-c3ccc(OC)cc3)oc2C)C1)c1ccccc1 (centres undefined)	-4.6	21170*	-1.0	-1.5
CCOCCCN(C(=O)Nc1ccc(CC)cc1)C1CCN(C(C)=O)CC1	4.1	8055	1.0	1.9
COCCn1c(=S)[nH]c2cc(C(=O)N3CCN(c4ccccc4OC)CC3)ccc2c1=O	-3.5	22207*	?	1.2
CCOC(=O)Oc1ccc2c(=O)c(Oc3cc(C)cc(C)c3)coc2c1	1.7	22166*	?	-1.2
O=C(NCc1ccco1)c1cccc(S(=O)(=O)N2CCCC2)c1	5.8	3677	0.5	7.4
Cc1cc(NC(=O)CN2CCN(S(=O)(=O)c3ccc(Cl)cc3)CC2)no1	-1.1	19724*	-0.2	-0.3
CN1OC[C@@H]2CN(S(=O)(=O)c3ccccc3)[C@H](c3ccccc3Br)C[C@@H]21	1.2	5504	1.1	-1.6
Cc1cc(C)n(C/C=C/Cn2nc(C)cc2C)n1	-1.9	20615*	?	0.5
O=C(c1ccc(F)cc1)C1CCN(C(=O)NCc2ccccc2)CC1	-0.8	24106*	-1.1	-0.2
CN1C(=O)C2C=CC1C1C(=O)N(c3ccccc3)C(=O)C21 (centres undefined)	3.7	21330*	1.8	-6.6
COc1ccc(C(=O)NCC(=O)Nc2ccc(F)cc2)cc1OC	-1.6	16515*	?	-0.3
CN1/C(=C\C(=S)NC(=O)c2cccc(Br)c2)C(C)(C)c2ccccc21	-18.5	5118	41.5*	15.9
COc1ccc(NC(=O)COC(=O)c2cc(OC)c(OC)cc2NC(=O)c2ccco2)cc1OC	-2.5	21054*	-0.4	-3.2
CC(=O)Nc1ccc(C(=O)O)cc1	10.5	6057	-0.4	-0.7
O=C(Nc1ccc2c(c1)OCO2)c1cccc(S(=O)(=O)N2CCOCC2)c1	1.0	4369	-0.5	-0.4
COc1ccc(CNC(=O)COc2ccc(S(=O)(=O)N3CCCCC3)cc2)cc1	4.3	6277	-3.2	-2.6
CCS(=O)(=O)Nc1cccc(C2=NN(S(C)(=O)=O)C(c3ccccc3)C2)c1 (centres undefined)	8.2	7796	-0.8	0.2
Cc1cccc(NC(=O)c2cc3n(n2)C(C(F)(F)F)CC(c2ccc4c(c2)OCO4)N3)c1 (centres undefined)	0.9	22193*	3.3	1.3
CCCN1C(=O)CC(c2ccco2)Sc2ccccc21 (centres undefined)	2.4	9884	-0.8	-2.3
CCC(=O)Nc1nnc(SCC(=O)Nc2ccc3c(c2)OCCO3)s1	-5.0	5705	-0.6	3.9
Cn1c(N)c(C#N)c(-c2ccccc2)c(C#N)c1=O	-3.6	3410	-0.1	-7.2
O=C(c1ccco1)c1cn(Cc2ccccc2Cl)c2ccccc12	-1.8	24624*	?	-0.2
SMILES	BoNT-F LC inh	Autofluor counter	BoNT-A LC inh2	Anthrax LF inh2
CC(C)CC1C(=O)N(Cc2cn(CC3CCCCC3)nn2)CCS(=O)(=O)N1Cc1ccc(-c2cccc(CO)c2)cc1 (centres undefined)	-6.0	3410	-0.2	1.7
COC(=O)c1ccc(N2CCC(C)CC2)c(N)c1	-2.5	22414*	1.7	-5.7
CSc1ccccc1NC(=O)Nc1cccc(Cl)c1	0.1	23180*	0.5	-1.7
Cc1c(CCC(=O)O)c(=O)oc2cc(OCc3cccc(Cl)c3)ccc12	39.7*	3151	0.2	3.9
O=C(O)c1ccc(Oc2ccc([N+](=O)[O-])cc2)c([N+](=O)[O-])c1	-9.3	3536	0.3	-4.1
COCCCNC(=O)C1CCN(c2ncccn2)CC1	-1.1	8467	0.4	-7.4
CC(C)N1C(=O)S/C(=C/c2ccc3c(c2)n(C)c(=O)n3C)C1=O	-7.8	6256	-0.6	-2.0
COCCn1c(SCC(=O)Nc2ccc(OC)c(S(N)(=O)=O)c2)nc2ccccc2c1=O	2.5	4087	-0.6	-0.1
O=C(NNC(=S)NCc1ccccc1)c1cccnc1	1.6	5709	1.7	-1.1
CSc1ccccc1NC(=O)Nc1ccc(F)c(Cl)c1	-9.6	24571*	-4.4	-3.0
COc1ccc(NC(=O)CN(C)C(=O)Cc2ccc(-c3ccccc3)cc2)cc1	-1.2	6654	-1.0	-1.4
COc1ccc(-c2cc(C(F)(F)F)n3nc(N)nc3n2)cc1	-0.9	23917*	-1.1	-0.4
CCN1CCN(C(=S)c2ccc(OCC(=O)N3CCOCC3)cc2)CC1	-2.0	19327*	1.3	-2.2
CCCn1nnnc1-c1cc(Cl)cc(Cl)c1	0.2	10923	0.3	0.7
O=C(NCc1ccccc1)NC(=O)c1ccccc1	-26.1	3774	-1.8	-0.4
Cc1ccccc1OCc1nc2ccccc2[nH]1	-7.1	4674	-2.5	-8.0
COC(=O)COC(=O)c1ccc(-n2nnnc2SC)cc1	5.7	22577*	0.9	-2.3
CC/C(O)=C(\C#N)c1nnc2n1CCCCC2	1.1	20206*	1.3	0.1
CCOC(=O)C1=C(c2ccccc2)N=c2s/c(=C\c3ccc(O)cc3)c(=O)n2C1c1cccs1 (centres undefined)	5.1	10458	15.2	21.0
N#C/C(=C\c1cccn1S(=O)(=O)c1cccc([N+](=O)[O-])c1)S(=O)(=O)c1ccc(F)cc1	-5.2	3284	-0.2	-2.7
O=C(NCc1ccc(F)cc1)c1cc(C2CCCN(C(=O)c3ccc4ccccc4c3)C2)on1 (centres undefined)	0.1	3445	-0.5	-0.5
COCCNC(=O)C1(C)CCCN(C(=O)c2ccc(C#N)cc2)C1 (centres undefined)	-7.6	3073	-0.3	-5.3
O=CN(Cc1ccco1)C1(C(=O)NC2CCCCC2)CCCCC1	0.2	22071*	?	-5.1
CCOC(=O)N1CCN(C(=O)CN(Cc2ccccc2)S(C)(=O)=O)CC1	-5.3	11333	-0.8	0.8
CCCCC(=O)N1CCCC(c2nc3c(nnn3Cc3cc(C)ccc3C)c(=O)[nH]2)C1 (centres undefined)	9.9	9608	0.5	-2.7
COc1ccc(Nc2nc(N)nc(CSc3nnc(C)s3)n2)cc1	-1.5	3284	-1.0	-3.8
C/C(=N\O)c1ccc(N2C(=O)C3CC=C(Cl)CC3C2=O)cc1 (centres undefined)	-4.0	16899*	-1.6	-3.3
Nc1c(Cl)cc(C(=O)NC2CC2)cc1Cl	-8.9	2947	-0.1	-2.3
Cc1cc(C)nc(NS(=O)(=O)c2ccc(NC(=O)COc3ccccc3F)cc2)n1	-9.1	9220	-0.2	-7.4
